Screening results from PubChem BioAssay.
Hits are enriched below; roughly 4.5% of the tested compounds scored in any of these assays.
DAX1 inh-1 = DAX1 (NR0B1) inhibition, primary screen; actives 1.1% (n = 370,000); HEK293T StAR-luciferase reporter, SF-1/DAX-1 repression relief; inhibition, % at 6.8 µM;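 active = inhibition above the mean over all tested compounds plus 3 SD, cut at about 3.6% in these data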;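 also: 0% = DAX-1 cells with DMSO and 100% = cells lacking DAX-1 with DMSO; higher inhibition means more luminescence from relief of DAX-1 repression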
hcDAF12 agonist = H. contortus DAF-12 activation, primary screen; HEK293 hcDAF-12 lit1-tk-luc reporter, luminescence; 0% DMSO, 100% Δ7-dafachronic acid; activation, % at 6.8 µM; actives 1.4% (n = 370,000); AID 652067;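 active = activation above the mean of all tested compounds plus 3 SD, cut at about 5.5% in these data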;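 also: 100% = response to 3 µM Δ7-dafachronic acid high control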
FXN GAA850 act = increases GAA850 frataxin promoter reporter activity. AID 540364. HEK293 lucGAA850 FXN promoter luciferase reporter, 24 h; percent of 10 µM SAHA response. activation, % at 6 µM. actives 0.56% (n = 360,000);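 active = activation above the average of all compounds screened plus 3 SD, cutoff fixed separately per campaign, cut at about 7.5% in these data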;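 also: 0% = DMSO wells and 100% = 10 µM SAHA wells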
hgDAF12 agonist = agonists of H. glycines DAF-12 nuclear receptor | HEK293 GAL4-hgDAF12 UAS-luciferase reporter, agonist luminescence; normalized to butyrate control | activation, % at 6.8 µM | actives 1.8% (n = 370,000);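 active = activation above a cutoff set at the mean of all screened compounds plus 3 SD, cut at about 10% in these data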;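 also: 0% = DMSO wells and 100% = sodium butyrate wells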
DAX1 inh-2 = NR0B1 (DAX1) inhibition; inhibition, % at 6.75 µM; P51843; HEK293 Gal4-DAX1 luciferase reporter, luminescence; actives 0.99% (n = 340,000);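 active = inhibition above the mean over all tested compounds plus 3 SD, cut at about 4.2% in these data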;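 also: 0% = DAX1-transfected cells with DMSO and 100% = empty-vector control cells with DMSO; inhibition shows as a rise in luminescence from relieved DAX1 repression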
Target sequence (P51843 207-470 limits assumed): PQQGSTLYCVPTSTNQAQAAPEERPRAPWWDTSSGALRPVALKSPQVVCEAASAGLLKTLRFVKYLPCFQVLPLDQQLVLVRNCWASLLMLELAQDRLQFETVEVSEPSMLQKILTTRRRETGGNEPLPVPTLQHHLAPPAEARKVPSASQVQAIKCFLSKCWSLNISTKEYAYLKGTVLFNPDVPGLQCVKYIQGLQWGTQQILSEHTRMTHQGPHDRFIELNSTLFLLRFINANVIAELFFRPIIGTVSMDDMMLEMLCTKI
ssDAF-12 act = S. stercoralis DAF-12 activation, primary screen | HEK293 ssDAF-12/GRIP1 lit1-tk-luc reporter, luminescence; % of 3 µM dafachronic acid response | activation, % at 6.8 µM | actives 1% (n = 370,000) | AID 652126;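 active = activation above the mean over all tested compounds plus 3 SD, cut at about 0.9% in these data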;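 also: 0% = DMSO-only wells and 100% = 3 µM delta7-dafachronic acid wells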
* hit, by the source's call; . = no result shown.

SMILES	DAX1 inh-1	hcDAF12 agonist	FXN GAA850 act	hgDAF12 agonist	DAX1 inh-2	ssDAF-12 act
CCCCCCCCN1C(=O)[C@@H](CC(=O)NCc2cccc(C(F)(F)F)c2)C[C@@]2(C(=O)OC)C1=C[C@H](COCc1ccccc1)O[C@@H]2C	-1.8	-0.5	.	-2.0	.	-1.1
Cc1cc(O)c(C2=Nc3ccccc3SC(c3ccc(Cl)cc3)C2)c(=O)o1 (stereo not drawn)	0.1	6.1*	-2.5	5.5	2.2	0.0
Cc1cc2c(cc1C)NC(=O)CC(C(F)(F)C(F)(F)C(F)(F)F)=N2	-0.3	-1.7	-0.2	1.5	4.7*	-0.6
Cc1cc(C(=O)COC(=O)c2ccc(Br)o2)c(C)n1C	-0.1	0.9	3.1	6.3	0.4	-0.3
CCCC(=O)N(CCN1CCOCC1)c1nc2c(F)cc(F)cc2s1	4.0*	2.1	6.6	5.1	2.4	-0.7
COc1ccc(CN(C)C(=O)Cc2c[nH]c3ccccc23)cc1	-0.6	6.1*	1.9	0.8	-0.7	0.5
C[C@@H](CO)N(Cc1cn(Cc2ccccc2)nn1)S(=O)(=O)c1ccc(F)cc1Br	0.3	-1.7	.	-0.8	.	-0.7
COCCCn1c(=O)c2sccc2n(Cc2ccccc2)c1=O	0.1	-2.2	0.4	-1.4	0.2	-1.4
CS(=O)(=O)N1CCN(c2ccc(NC(=O)c3cc4ccccc4o3)cc2)CC1	-0.1	-0.6	2.1	6.7	1.1	-0.5
O=C(Nc1ccc(S(=O)(=O)Nc2ccc(Cl)cc2)cc1)C1CCCO1 (stereo not drawn)	-1.8	-2.2	0.8	-4.6	-1.7	-2.2
COc1ccc(OCCOc2ccccc2[N+](=O)[O-])cc1	1.6	0.6	4.5	8.5	0.6	1.2*
CCOC(=O)c1sc(NC(=O)c2ccccc2OC)nc1C	2.8	-0.9	2.9	6.8	3.6	-1.6
COc1cc(/C=C2\N=C3CCCCCN3C2=O)ccc1O	1.9	2.4	3.1	6.8	1.1	-0.2
OCC1OC(n2cnc3c(NCCc4ccccc4)ncnc32)C(O)C1O (stereo not drawn)	2.2	-1.3	4.8	12.7*	0.6	-0.5
O=C(NCCc1c[nH]c2ccccc12)c1cccc(S(=O)(=O)Nc2ccccc2Cl)c1	-0.5	6.0*	0.7	-4.9	0.3	1.1*
CC(=O)c1cc(-c2ccccc2)n(CC(=O)NCc2ccccc2Cl)c1C	-0.5	2.7	.	0.7	.	0.0
O=C(CN1CCc2onc(-c3ccc(-n4cc(COc5ccc([N+](=O)[O-])cc5)nn4)cc3)c2C1=O)N1CCOCC1	-1.0	-1.0	.	-0.8	.	-1.6
COc1cccc(N=Nc2ccc3ccccc3c2O)c1	1.7	3.7	5.4	9.8	3.6	1.6*
CCCNC(=O)C1(C)CCCN(Cc2c3ccccc3nn2C)C1 (stereo not drawn)	-0.8	-1.5	0.2	-2.5	.	-0.7
Cc1ccc(CNC(=O)CSc2nc3ccsc3c(=O)n2Cc2ccccn2)cc1	-0.1	-1.9	5.1	1.8	-0.7	-1.9
O=c1cc(CN(Cc2ccccc2)Cc2ccccc2)c2c(ccc3ccccc32)o1	1.0	2.8	.	1.1	.	1.8*
Cc1c(Cl)c([N+](=O)[O-])nn1CC(=O)N1CCN(Cc2ccccc2)CC1	-1.0	-0.9	0.9	-0.4	4.4*	-0.8
COc1ccc(Cc2c(-c3ccc(F)cc3)nc3cc(C)c(Br)c(C)n23)c(C)c1	1.3	5.7*	.	10.0	.	2.2*
O=S(=O)(Nc1c(O)ccc2ccccc12)c1ccccc1	1.0	3.4	0.4	0.5	-1.3	0.4
COc1ccc(S(=O)(=O)NC(C)C(=O)NCc2ccncc2)cc1C (stereo not drawn)	0.3	-1.2	-0.5	0.0	-0.7	-0.6
SMILES	DAX1 inh-1	hcDAF12 agonist	FXN GAA850 act	hgDAF12 agonist	DAX1 inh-2	ssDAF-12 act
CCCCn1c(O)c2n(c1=O)Cc1ccccc1N=C2c1ccc(OC)cc1	-1.5	5.6*	.	3.7	.	0.3
O=P(c1ccccc1)(c1ccccc1)C1CCCO1 (stereo not drawn)	0.6	-0.4	-3.6	-2.0	4.3*	-1.4
Cc1cc(Nc2ccc([N+](=O)[O-])cc2)nc2ccccc12	-1.2	-2.5	4.2	0.6	-0.5	-1.5
CCn1ncc(N(C)N)c(Cl)c1=O	0.3	2.0	-0.9	2.7	1.0	1.1*
COc1cccc(NC(=O)Nc2nc(SC)ns2)c1	1.7	3.8	1.9	12.4*	7.2*	0.2
CC(/C=C/c1ccco1)=N\NC(=O)c1cccnc1	0.0	-0.8	1.4	3.0	0.3	-1.2
Cc1ccc(-c2nn3c(C)nnc3s2)cc1NC(=O)c1cccs1	-1.3	3.4	-1.6	1.6	-0.4	0.1
CN(Cc1nc(-c2ccccc2)no1)C1CCOCC1	1.1	1.5	5.5	11.1*	4.8*	-1.0
O=C(NCCc1ccc(Cl)cc1)c1ccc2c(c1)OCCO2	2.4	4.6	3.8	11.1*	0.7	0.1
O=C(O)c1nccnc1C(=O)NCCc1c[nH]c2ccccc12	0.3	5.6*	2.2	-0.6	1.4	-0.2
CN(C)c1ccc(NC(=S)c2ccc3ccccc3n2)cc1	0.9	4.7	0.6	1.9	0.1	-1.1
COc1cccc(C(=O)Nc2cccc(-c3ccc(N4CCOCC4)nn3)c2)c1	4.0*	0.3	0.8	4.5	0.8	-0.5
COC(=O)c1ccccc1NC(=O)NCc1ccncc1	0.6	-2.1	0.4	-0.9	-0.1	6.6*
O=c1oc2ccccc2n1CCCOc1ccccc1	1.9	1.0	2.9	10.7*	2.2	-1.1
Cc1cccc(C2=NN(c3ccccc3)[C@@H](C(=O)N3CCOC3=O)[C@@H]2c2ccccc2)c1	3.7*	0.8	-0.2	0.9	0.4	-0.1
CCOc1ccc(CCNC(=O)c2ccc3[nH]ccc3c2)cc1OCC	.	-4.6	.	-5.7	.	-2.4
O=C(NS(=O)(=O)Nc1ccccn1)c1c[nH]c2ccccc12	-0.1	5.5	0.8	2.5	0.7	1.0*
CCCCN(C)c1c2c(nc3ncnn13)CCCC2	-1.1	-0.8	.	-3.8	.	-0.6
Cc1ccc(C(=O)Nc2ccc(Nc3ccccc3)cc2)c(Cl)c1	-0.1	-2.0	-0.5	1.1	-1.3	2.0*
Cc1ccc(/C=N/c2sc3c(c2C#N)CCC3)s1	0.7	1.2	0.6	-0.7	2.3	-1.1
